# Screens: PubChem, National Center for Advancing Translational Sciences (NCATS)
# gsp ag: activates gsp, the McCune-Albright syndrome mutation. hit rate 0.13% among 340,000. AID 624287. gsp mutant cells, cAMP HTRF, 30 min. Potency, µM (doses to about 76.9 µM), for the others: at the top dose activation (cAMP increase), hits mostly activators; active = well fitted activation curve with a large enough effect; inconclusive = small, poorly fitted or top-dose-only effect, or another doubt; inactive = no such curve, though single readings can be large or run the other way; cell line not stated here;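 note: phosphodiesterase inhibitor Ro 20-1724 added with compounds to block cAMP breakdown; potency is the fitted concentration of half-maximal effect; nearly all actives have a fitted effect of over 60% in size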
#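 Cells stably selected in G418 were plated at 2000/well, grown 16-24 hr, then given compounds in DMSO with the PDE inhibitor […] (300 uM solution added) for 30 min at 37C; cAMP was read by HTRF.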
# TSHR antag: antagonists of human thyroid stimulating hormone receptor | TSHR-expressing cells, TSH-stimulated cAMP HTRF, 2 h; stronger effect = lower value | activity change, negative = inhibition, % at 11.5 µM | hit rate 0.2% among 330,000 | AID 504810;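 active = activity change below a set negative limit, meaning inhibition stronger than a set level, cut at about -70% in these data; inconclusive = activity change between two set negative limits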; note: % is set by controls: 0 for no effect and ±100 for the full control effect
# Target sequence (P16473 whole entry, looked up): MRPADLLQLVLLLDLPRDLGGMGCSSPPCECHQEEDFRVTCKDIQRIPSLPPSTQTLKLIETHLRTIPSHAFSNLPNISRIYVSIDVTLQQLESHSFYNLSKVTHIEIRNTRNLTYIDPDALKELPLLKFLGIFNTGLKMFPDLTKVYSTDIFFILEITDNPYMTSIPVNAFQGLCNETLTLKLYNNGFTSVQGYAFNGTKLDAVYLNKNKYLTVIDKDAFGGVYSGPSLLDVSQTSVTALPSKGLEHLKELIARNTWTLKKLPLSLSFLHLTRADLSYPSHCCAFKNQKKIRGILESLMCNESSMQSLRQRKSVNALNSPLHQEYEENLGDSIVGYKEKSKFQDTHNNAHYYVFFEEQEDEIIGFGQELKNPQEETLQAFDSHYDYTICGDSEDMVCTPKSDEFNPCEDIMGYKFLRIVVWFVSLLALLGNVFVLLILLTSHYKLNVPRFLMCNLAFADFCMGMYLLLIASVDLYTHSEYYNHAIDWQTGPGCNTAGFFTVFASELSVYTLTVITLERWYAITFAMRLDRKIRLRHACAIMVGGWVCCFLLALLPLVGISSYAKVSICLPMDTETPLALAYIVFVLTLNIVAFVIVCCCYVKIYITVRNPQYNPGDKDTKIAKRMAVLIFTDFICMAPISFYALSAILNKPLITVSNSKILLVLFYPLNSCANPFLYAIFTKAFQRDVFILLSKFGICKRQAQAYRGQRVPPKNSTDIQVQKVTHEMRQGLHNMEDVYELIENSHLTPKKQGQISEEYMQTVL
#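 Competitive HTRF cAMP read-out (cryptate anti-cAMP antibody, cAMP-d2; 30 min, room temperature) in freshly harvested TSHR cells. Compounds added before TSH at EC80 (4nM final), followed by 2 hours' incubation at 37 deg C.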
# RXFP1 ag: agonists of human relaxin receptor RXFP1. HEK293T-RXFP1 cAMP TR-FRET, 30 min; response scale: percent of porcine relaxin response, buffer zero. Potency, µM (highest dose often 57.5 µM), inactives show at the top dose activation, usual class: activators. hit rate 0.3% among 370,000; active = well fitted activation curve with a large enough effect; inconclusive = small, poorly fitted or top-dose-only effect; note: potency is the fitted concentration of half-maximal effect; % is set by controls: 0 for no effect and ±100 for the full control effect; nearly all actives have a fitted effect of over 60% in size
#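 HEK293 cells stably expressing RXFP1, treated 30 min at 37C with compounds plus PDE4 inhibitor Ro 20174; cAMP measured by HTRF TR-FRET. Normalized to buffer and 29 nM porcine relaxin; EC50 by Hill fit.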
# gsp antag: antagonizes gsp, the McCune-Albright syndrome mutation; gsp-mutant cells, cAMP HTRF, 30 min; Potency, µM (series often up to 76.9 µM), for inactives: at the top dose activity change, negative = inhibition, most hits filed as inhibitors; hit rate 0.4% among 340,000; AID 624288; calls by dose curve; cell line not stated here;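 note: intracellular cAMP measured with PDE inhibitor Ro 20-1724 present during compound exposure; potency is the fitted concentration of half-maximal effect; % is set by controls: 0 for no effect and ±100 for the full control effect; nearly all actives have a fitted effect of over 65% in size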
#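 HTRF cAMP measurement after 30 min RT detection following 30 min, 37C compound treatment alongside […] (added as 300 uM solution) in G418-selected cells seeded at 2000/well and grown 16–24 h.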
# RXFP1 antag: blocks the human relaxin receptor RXFP1; AID 1259400; hit rate 0.59% among 350,000; HEK293-RXFP1, relaxin-stimulated cAMP HTRF, 30 min; stronger effect = lower value; Q9HBX9; activity change, negative = inhibition, % at 57.5 µM;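 active = activity change of -60% or lower, but not beyond a set lower limit; inconclusive = change between -60% and -40%, or beyond the set limit; inactive = change above -40%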; note: % is set by controls: 0 for no effect and ±100 for the full control effect
# Starred values were filed as active, the others as inactive; u = inconclusive; x = no result shown; + = active, no number; ! = not active in a repeat; [ ] = dose if it differs, or a comment. Hits are enriched below; roughly 1% of the tested compounds scored in any of these assays.
SMILES,gsp ag,TSHR antag,RXFP1 ag,gsp antag,RXFP1 antag
CC(=O)Oc1ccc(N2C(=O)C3C4C=CC(CO)(O4)C3C2=O)cc1 (stereo not drawn),-14.6%,11.6,0.6%,-0.4%,-5.4
Cc1ccc(F)cc1CNC(=O)c1cc(COc2ccc3ncccc3c2)on1,-42.2%,-48.0,1.2%,u,4.5
CCN(CC)S(=O)(=O)c1cccc(N=Nc2c(O)c3ccccc3oc2=O)c1,u,-2.1,15.8µM*,3.3%,-2.8
CC(c1ccccc1)N1CCC(CNC(=S)Nc2cccc(Cl)c2)C1 (stereo not drawn),28.2µM*,7.5,-1.3%,7.1%,u
Cc1nnc(-c2cccc(Br)c2)c2cn(-c3ccccc3Cl)nc12,28.3%,-5.8,2.7%,-10.4%,-63.5*
Cc1onc(-c2ccccc2Cl)c1C(=O)Oc1ccc(Cl)cc1Cl,x,x,0.4%,x,-77.7*
CO/N=C(\C(=O)N[C@@H]1C(=O)N2C(C(=O)OCOC(=O)C(C)(C)C)=C(C)CS[C@H]12)c1csc(N)n1,x,x,x,x,-35.6
COC(=O)c1c(NC(C)=O)sc2c1CCN(Cc1ccccc1)C2,u,-9.1,5.1%,-2.3%,-0.4
O=C(N/N=C/c1c[nH]c2c1ccc1ccccc12)c1ccc([N+](=O)[O-])cc1,-2.4%[15.4 µM],7.8,-1.9%,-6.6%,-68.3*
Cc1cccn2cc(-c3cccc(NC(=O)C(C)C)c3)nc12,x,x,4.8%,x,-4.0
COc1ccc(Cl)cc1C(=O)Nc1ccc2oc(-c3ccc(C(C)(C)C)cc3)nc2c1,x,x,u,x,-2.6
CCOc1ccc2nc(NC(=O)c3nc(SCc4ccc(C)cc4)ncc3Cl)sc2c1,x,x,0.4%,x,x
COc1ccccc1N1CCN(c2ncnc3c2cnn3C)CC1,x,x,3.9%,x,16.0
Cc1cc(=O)n2[nH]c(NC(=O)c3cccc(Cl)c3)nc2n1,x,x,-5.0%,x,-9.1
COc1ccc2c(c1)c(=O)oc1cc(O)ccc12,u,7.1,7.9%,1.9%,13.4
CCOC(=O)C1=C(COC(=O)/C=C/c2ccc(SC)cc2)NC(=O)NC1C (stereo not drawn),1.4%[15.4 µM],-2.7,0.0%,0.1%,-75.9*
O=c1cc(-c2ccccc2)[nH]n1-c1ccccc1,19.6%,x,x,-18.4%,-72.8*
O=C(N/N=C/c1ccc(-c2ccccc2)o1)c1ccccc1O,u,-7.8,-0.3%,-12.7%,-85.3*
O=C(Nc1nc(-c2cccs2)cs1)c1ccco1,7.7%,-3.7,0.0%,-2.7%,1.4
O=C(NOCC1CC1)c1ccc(F)c(F)c1Nc1ccc(I)cc1Cl,x,x,x,x,-21.7
CCc1cccc(NC(=O)c2cccc3c2C(=O)N(CC2CCCO2)C3)c1 (stereo not drawn),9.8%,-5.5,1.3%,35.5µM*,-6.5
COCCCNC(=O)c1ccc2c(c1)N(Cc1ccccc1)C(=O)c1ccccc1S2,x,x,0.1%,x,-30.9
O=c1oc2c3c(ccc2c2ccccc12)OCN(Cc1ccccc1Cl)C3,x,x,28.2µM*,x,2.3
CCOC(=O)c1ccccc1NC(=O)CN(c1ccccc1)S(=O)(=O)c1ccc(OCC)cc1,x,x,-0.8%,x,x
CCOc1ccc2nc(NC(=O)C3(C)CC3(Br)Br)sc2c1 (stereo not drawn),4.0%,x,x,u,-84.5*
SMILES,gsp ag,TSHR antag,RXFP1 ag,gsp antag,RXFP1 antag
CC(C)=CCNc1ncnc2c1ncn2[C@@H]1O[C@H](CO)[C@@H](O)[C@H]1O,x,x,x,x,15.3
CCOc1ccc(/C(O)=C2/C(=O)C(=O)N(CCCN3CCOCC3)C2c2ccc(C)cc2)cc1C (stereo not drawn),39.1%,1.9,27.3%,11.2µM*,-0.7
Cc1ccc(NC(=O)[C@@H](C)NC(=O)[C@@H]2Cc3ccccc3CN2)cc1,-25.5%,-8.0,3.3%,6.6%,-1.8
COc1ccnc2c1CCCCC2S(=O)c1nc2ccccc2[nH]1 (stereo not drawn),x,x,x,x,-13.2
N#C/C(=C\c1cccnc1)C(=O)Nc1cccc2ccccc12,u,9.5,-0.8%,10.1%,-67.2*
CCS(=O)(=O)c1oc(-c2ccc(F)cc2)nc1S(=O)(=O)c1ccccc1,x,x,-1.4%,x,-107.1*
CC(=O)NCCNc1nc2c(-c3cccc(C)c3)nnn2c2ccccc12,-0.7%,5.6,3.4%,4.0%,-20.4
CCNc1nc(C23CC4CC(CC(C4)C2)C3)cs1,-36.0%,-73.2*,0.2%,-5.7%,u
CCN(c1ccc(OC)cc1)S(=O)(=O)c1nnc(NC(=O)c2ccccc2Cl)s1,5.3%,-11.2,0.3%,u,-60.5*!
CN(C)Cc1c(C(=O)N/N=C/c2cccc(OCc3ccc(F)cc3)c2)nnn1-c1nonc1N,14.3%[15.4 µM],1.7,-0.1%,7.2%,4.8
Cc1ccc(C)c(N2CCN(C(=O)C3CCN(c4nc(C)cc(C)n4)CC3)CC2)c1,-36.3%,-7.9,-0.1%,35.5µM*,-0.7
COC(=O)c1ccc(N2NC(=O)/C(=C/c3cc(OC)c(OC)c(OC)c3)C2=O)cc1,u,-11.1,0.0%,12.6µM*,-15.9
COc1ccc(/C=C2/C(=O)N(c3ccccc3)N=C2C)cc1,-5.1%,x,x,-5.3%,-60.6*
Cc1ccc(-n2cc3c(-c4cccc(Br)c4)nnc(C)c3n2)cc1,u,-22.2,1.8%,-21.3%,-12.0
Cc1ccc(-n2c3c(cc(-c4nc(-c5ccc(Cl)cc5)cs4)c2=O)C(=O)CC(C)(C)C3)cc1C,x,x,-0.1%,x,6.2
O=C(Nc1cccc(Cl)c1Cl)c1cc2nc(-c3ccc(Cl)cc3)cc(C(F)(F)F)n2n1,x,x,4.0%,x,-2.4
C[C@@]12CCC[C@H]1[C@@H]1CC[C@H]3C[C@@H](O)CC[C@]3(C)[C@H]1CC2,x,x,x,x,4.8
Cc1ccc(S(=O)(=O)N(C)c2ccc(C(=O)Nc3cccc(C)n3)cc2)cc1,8.9%[15.4 µM],-11.7,0.4%,35.5µM*,-34.9
COc1ccc2cc(CCNC(=O)C(C)(C)C)c(=O)[nH]c2c1,-25.8%,-0.2,1.4%,3.1%,x
COc1cc2[nH]c(C(=O)Nc3ccc(F)cc3)cc2c(OC)c1OC,x,-77.7*,1.7%,x,x
CCCCCCCn1c2c(c(=N)c3c1CCC3)CCCC2,2.6%[15.4 µM],-18.9,7.5%,x,-14.6
Clc1ccccc1N=C1NN=C(c2cccs2)CS1,0.0%[15.4 µM],-16.7,0.7%,4.2%,-82.9*
CN1CCN(CC(=O)c2cc(C(C)(C)C)c(O)c(C(C)(C)C)c2)CC1,0.6%[15.4 µM],-14.1,-0.1%,9.3%,-85.5*
Cc1ccccc1/C=C/C(=O)c1ccc([N+](=O)[O-])o1,x,-79.5*,1.4%,-8.8%,x
O=C(OCC(COC(=O)c1cccnc1)(COC(=O)c1cccnc1)COC(=O)c1cccnc1)c1cccnc1,x,x,x,x,2.9
CCOC(=O)c1cnc2ccc(OCC)cc2c1NCc1ccccc1OC,0.5%[15.4 µM],-34.5,-1.5%,31.6µM*,-35.1
